Laboratory results as given in paper PMC4336329 (PLoS ONE, 2015).
In all, about 310,000 compounds went through this assay and about 14,000 (4.5%) showed an effect of 50% or more. The effect is printed as a negative number. Only a selection was taken, and strong results are over-represented in it overall.

Molecular target: human ether-à-go-go-related gene (hERG) potassium channel (human, UniProt Q12809)
Assay: primary screen, population patch clamp on CHO cells stably expressing hERG; higher = less effect of the substance
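Also: peak tail current of the secondary pulse compared with the same well before compound.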

Chain of human ether-à-go-go-related gene (hERG) potassium channel (Q12809 whole entry, looked up): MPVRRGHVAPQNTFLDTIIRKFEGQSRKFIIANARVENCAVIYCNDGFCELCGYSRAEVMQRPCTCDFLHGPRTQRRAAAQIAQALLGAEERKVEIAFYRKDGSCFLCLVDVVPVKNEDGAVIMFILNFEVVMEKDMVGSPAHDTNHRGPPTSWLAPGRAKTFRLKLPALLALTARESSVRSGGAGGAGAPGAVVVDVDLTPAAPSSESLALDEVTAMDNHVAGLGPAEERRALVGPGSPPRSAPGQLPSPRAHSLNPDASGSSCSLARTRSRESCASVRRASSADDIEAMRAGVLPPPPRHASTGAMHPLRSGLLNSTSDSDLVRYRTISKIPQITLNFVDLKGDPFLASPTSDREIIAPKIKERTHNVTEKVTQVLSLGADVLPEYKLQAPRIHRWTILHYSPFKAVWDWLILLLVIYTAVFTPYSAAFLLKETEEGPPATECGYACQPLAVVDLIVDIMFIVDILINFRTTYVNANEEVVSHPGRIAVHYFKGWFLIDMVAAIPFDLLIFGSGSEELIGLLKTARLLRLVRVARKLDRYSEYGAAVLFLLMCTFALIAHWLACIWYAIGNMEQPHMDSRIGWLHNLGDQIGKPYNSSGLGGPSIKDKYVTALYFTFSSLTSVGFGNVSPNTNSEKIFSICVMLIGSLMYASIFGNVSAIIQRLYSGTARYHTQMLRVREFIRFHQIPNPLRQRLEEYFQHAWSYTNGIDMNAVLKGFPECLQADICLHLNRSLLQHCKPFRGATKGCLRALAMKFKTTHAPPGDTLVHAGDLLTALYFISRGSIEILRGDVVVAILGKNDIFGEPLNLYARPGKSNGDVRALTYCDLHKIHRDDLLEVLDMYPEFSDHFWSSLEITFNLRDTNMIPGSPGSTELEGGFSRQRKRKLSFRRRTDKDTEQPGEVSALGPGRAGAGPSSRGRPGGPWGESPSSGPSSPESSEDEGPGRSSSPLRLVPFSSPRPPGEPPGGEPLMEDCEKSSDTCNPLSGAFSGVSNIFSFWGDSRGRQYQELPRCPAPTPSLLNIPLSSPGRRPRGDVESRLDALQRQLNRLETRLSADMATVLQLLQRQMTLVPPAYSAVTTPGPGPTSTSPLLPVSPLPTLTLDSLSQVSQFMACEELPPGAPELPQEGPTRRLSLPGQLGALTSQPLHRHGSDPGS

Structure (SMILES) | hERG current change (%, negative = inhibition) at 10uM [%]
O=C(NCCCN=C1NS(=O)(=O)c2ccccc21)c1ccco1 | -10
COc1ccccc1CN1CC(C(=O)NCCN(C)CCc2ccccc2)CCC1=O (centres unmarked) | -65.7
CC(C)C(=O)NN(C(=O)c1ccccc1)c1ccccc1 | 20.4
CCCCN(CCCC)C(=O)CN(C)S(=O)(=O)c1ccc2c(c1)n(C)c(=O)c(=O)n2C | -37
Cc1ccc(CNC(=O)CCCNC(=O)c2ccc(Cl)cc2)n1C | 2.05
CCCn1nnnc1NC(=O)c1ccc(C)cc1Cl | 5.02
COC(=O)Cn1cnc2c(C#N)c3n(c2c1=O)CCCCC3 | -8.01
O=C(Nc1ccc(Cl)cc1)Nc1cc(S(=O)(=O)N2CCOCC2)ccc1N1CCCC1 | -54.5
COC(=O)c1ccc2nc(NC(=O)C3CC3)sc2c1 | 14
CC(C)(C)c1ccc(/C=N/NC(=O)C[n+]2ccccc2)cc1.[Cl-] | 26
C=CCc1cc(Cl)ccc1OCCOCCN(C)C.O=C(O)C(=O)O | -51.5
Cc1cc(F)ccc1NCc1cc2c(cc1[N+](=O)[O-])OCO2.O=C(O)C(=O)O | 7.77
NC(=O)c1ccc[n+](CC(=O)c2cccc([N+](=O)[O-])c2)c1.[Br-] | 16.9
COc1ccc(N=C2CCCN2CC(N)=O)cc1.Cl | -0.486
Nc1nc(NCc2ccccc2)n(-c2ccccc2)n1 | 14.9
O=C(c1ccc([N+](=O)[O-])cc1)N1CCN(C(=O)c2ccco2)CC1 | -47.4
O=C(NCCC(c1ccccc1)c1ccccc1)c1cccs1 | -14.2
Cn1ncc(Cl)c(Oc2ccc(Cl)cc2)c1=O | -17
CCOC(=O)C1=C(C)N(CCO)C(=O)NC1c1cccc(O)c1 (centres unmarked) | 18.8

Structure (SMILES) | hERG current change (%, negative = inhibition) at 10uM [%]
CCc1ccccc1NC(=O)Cc1cn(C)c2ccccc12 | 3.59
COc1ccccc1/C=C/CN1CCCCC1 | -2.31
CC1Cc2ccccc2N1C(=S)Nc1cccc(S(=O)(=O)N(C)C)c1 (centres unmarked) | 2.06
CN(C)c1ccc(/C=N/NC(=O)c2ccccc2)cc1 | 10.9
Cc1ccc(C(=O)OCC(=O)N2CCCC2)cc1 | -2.99
CCOC(=O)N1CCC(NC(=O)CCC(=O)N2CCOc3ccccc32)CC1 | 8.3
O=C(NCCCN1CCc2ccccc2C1)C1CCN(S(=O)(=O)N2CCCC2)CC1 | -2.78
Fc1ccc(-n2cc(CNCCc3cccnc3)c(-c3ccccc3Cl)n2)cc1 | -51.9
N/C(=N/OCC(=O)Nc1cccc2ccccc12)c1nonc1N | -14
NC(=O)CCn1c(C(=O)c2cc(Cl)c(N)c(Cl)c2)c2ccccc2[n+]1[O-] | 17.9
CC1(C)NC(C(=O)O)Cc2c1[nH]c1ccccc21 (centres unmarked) | 3.65
O=C(Nc1ccnn1C1CCN(C/C=C/c2ccccc2)CC1)c1cccc(F)c1 | -70.9
Cc1ccc(OCC(=O)N(C)CC(=O)Nc2ccc(F)cc2)c([N+](=O)[O-])n1 | -24.2
CCN(CC)CCCN1CC(=O)N2[C@@H](Cc3c([nH]c4ccccc34)C2(C)C)C1=O | 1.24
C/C(=C\c1ccccc1F)C1Nc2cccc3cccc(c23)N1 | 13.1
CN(C)S(=O)(=O)c1cccc(NC(=O)c2cncc(Br)c2)c1 | -3.39
CC1CCCN(C(=O)CSc2nnc(-c3cccnc3)n2C2CCCCC2)C1 (centres unmarked) | -13.4
O=C(NNC(=S)Nc1ccc(Cl)cc1Cl)C1CC1 | -24
COc1ccccc1CNC(=O)CN1CCC(NC(=O)c2ccccc2F)CC1.Cl | -14.5

Structure (SMILES) | hERG current change (%, negative = inhibition) at 10uM [%]
Cn1c(Cc2cccs2)nnc1SCC(=O)Nc1ccccc1F | 1.93
CC(=O)c1cc(F)c(N2CCN(c3ccc([N+](=O)[O-])cc3F)CC2)cc1C | -12.3
CCCc1cc(=O)oc2cc(C)cc(OCC(=O)NCCCn3ccnc3)c12 | -76.4
O=C(COC(=O)c1ccc(F)cc1F)NCCNC(=O)COC(=O)c1ccc(F)cc1F | 16.8
COCCCn1c(=N)c(C(N)=S)cc2c(=O)n3cccc(C)c3nc21 | -84.3
N#CCCn1cc(C(=O)Nc2ccc(F)cc2)c(-c2ccc([N+](=O)[O-])cc2)n1 | -57.1
C=CCn1c(SCC(N)=O)nnc1-c1ccccc1O | 0.103
CCOC(=O)c1c(C)[nH]c(C)c1C(=O)C(Cc1ccccc1)N(C)C.Cl (centres unmarked) | 4.71
CCOC(=O)C1=C(C)Nc2ncnn2C1/C=C/c1ccccc1 (centres unmarked) | -2.68
CCCCc1nc(SCC(=O)Nc2cccc(Cl)c2)n[nH]1 | -4.4
Cc1ccc(-c2noc(C3CCCN(C(=O)c4ccc(C(C)(C)C)cc4)C3)n2)o1 (centres unmarked) | -19.8
O=C(NCc1ccco1)c1c2c(nc3ccccc13)CCC2 | -24.8
CCOc1ccc(Nc2ncnc3c2cnn3C)cc1 | -16.6
Cc1ccc(-n2nc(C(=O)N3CCN(C)CC3)c3c4ccccc4n(C)c3c2=O)cc1 | 5.61
CCOC(=O)CC(NC(=O)c1cc2ccccc2oc1=O)c1cccc([N+](=O)[O-])c1 (centres unmarked) | -58.5
O=C1N=C(N2CCN(c3ccccc3)CC2)SC1Cc1ccccc1 (centres unmarked) | -66.4
COc1cc(C(=O)N(CCc2ccccc2)C2=CC3CCC(C2)N3C)cc(OC)c1OC.Cl.O (centres unmarked) | -29.2
Cc1ccc(CN=C(N)Nc2nc(C)cc(C)n2)cc1.Cl | -76.1
